This note sets out measurements from PubChem BioAssay AID2533 (National Center for Advancing Translational Sciences (NCATS), 2010).

SMILES strings stand for the structures. Inconclusive results are not listed. Entries that show only a call come without a potency. Activity calls are given as the source filed them. Calls come from the whole dose curve; as a rule, active = well fitted activation curve with a large enough effect; inconclusive = small, poorly fitted or top-dose-only effect; inactive = flat fitted curve, though single readings scatter.
Potency is the fitted concentration of half-maximal effect.

The target of the assay is Pyruvate kinase PKM (Homo sapiens) (UniProt P14618). Briefly: Confirmation Concentration-Response Assay for Activators of Human Muscle isoform 2 Pyruvate Kinase: for Probe SAR. Note: nearly all actives have a fitted effect of over 60% in size. Conditions: purified PKM2, ATP generation, Kinase-Glo luminescence; series mostly up to 57.5 µM. In a few lines: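 ATP generation was detected by luciferase-coupled luminescence (Kinase-Glo). The reaction ran for 1 hour at room temperature with 0.1 mM ADP, 0.5 mM PEP and 0.1 nM purified hPK-M2 in 50 mM imidazole, pH 7.2, with 7 mM MgCl2. The enzyme was set at intermediate activity so activators could be detected.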
Chain of Pyruvate kinase PKM (Homo sapiens) (P14618 whole entry, looked up, canonical isoform): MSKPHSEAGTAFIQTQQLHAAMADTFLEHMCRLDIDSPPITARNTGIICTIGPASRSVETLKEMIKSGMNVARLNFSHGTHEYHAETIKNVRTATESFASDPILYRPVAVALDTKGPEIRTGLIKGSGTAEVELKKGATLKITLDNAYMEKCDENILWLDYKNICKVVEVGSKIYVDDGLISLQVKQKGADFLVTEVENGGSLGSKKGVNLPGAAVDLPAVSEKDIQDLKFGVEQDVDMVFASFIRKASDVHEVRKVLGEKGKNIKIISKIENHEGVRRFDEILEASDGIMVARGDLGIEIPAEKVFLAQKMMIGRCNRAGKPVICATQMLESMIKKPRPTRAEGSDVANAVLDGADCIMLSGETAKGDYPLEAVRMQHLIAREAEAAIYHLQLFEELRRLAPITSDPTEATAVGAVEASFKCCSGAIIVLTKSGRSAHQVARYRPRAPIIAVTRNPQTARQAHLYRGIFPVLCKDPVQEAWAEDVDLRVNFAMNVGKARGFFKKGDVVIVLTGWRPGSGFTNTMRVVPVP
Regarding `O=C1c2ccccc2C(=O)N1Cc1ccccc1`, the Potency result is “inactive”.

Regarding `O=C1c2ccccc2C(=O)N1Cc1ccncc1`, the Potency entry is “inactive”.

As to `O=S1(=O)N=C(Oc2cccc(Cl)c2)c2ccccc21`, the Potency result is “inactive”.

As to `O=C1CCc2cc(S(=O)(=O)Nc3ccc4ccccc4c3)ccc2N1`, the Potency was 5.17 µM (active).

As to `O=C(O)c1ccccc1SC1=NS(=O)(=O)c2ccccc21`, the Potency was 32.6 µM [inhibitor] (active).

For the compound `CCNc1cccc(S(=O)(=O)N2CCN(S(=O)(=O)c3ccc4c(c3)OCCO4)CC2)c1`, the Potency was 0.0819 µM (active).

Turning to `O=C1c2ccccc2C(=O)N1c1ccccc1O`, the Potency entry is “inactive”.

Turning to `O=S1(=O)N=C(Oc2cccc(-c3ccccc3)c2)c2ccccc21`, the Potency result is “inactive”.

For `Cc1ccccc1Nc1c(-c2ccccc2)nc2cccc(C)n12`, the Potency entry was “inactive”.

Regarding `Cc1cc2c(s1)c1cnn(Cc3cc(F)c(F)cc3F)c(=O)c1n2C`, the Potency is 1.12 µM (active).

Turning to `O=C1CCc2cc(S(=O)(=O)Nc3ccc(F)c(Cl)c3)ccc2N1`, the Potency was 0.291 µM (active).

Consider `Cc1ccc(NS(=O)(=O)c2cc3c(cc2Br)NC(=O)CO3)cc1C`, for which the Potency is 18.3 µM (active).

As to `Cc1ccc(NC(=O)c2ccc3c(c2)CCC(=O)N3)cc1C`, the Potency result is “inactive”.

In the case of `Cc1ccc(NS(=O)(=O)c2cc3c(cc2-c2ccco2)NC(=O)CO3)cc1C`, the Potency was 9.19 µM (active).

Turning to `Cc1ccc(NS(=O)(=O)c2ccc3c(c2)NC(=O)CO3)cc1C`, the Potency is 20.6 µM (active).

For the compound `N#Cc1cccc(OC2=NS(=O)(=O)c3ccccc32)c1`, the Potency result is “inactive”.

As to `O=S1(=O)N=C(Oc2cccc(C(F)(F)F)c2)c2ccccc21`, the Potency entry was “inactive”.

On to `Nc1ccc(S(=O)(=O)N2CCCN(S(=O)(=O)c3ccc4c(c3)OCCO4)CC2)cc1`, for which the Potency is 1.03 µM (active).
